Laboratory results: PubChem BioAssay AID1159580 (chemical genetic matrix, 2015)
Out of some 5,500 compounds screened, about 2,000 (36%) were called active. Another 18% or so got no clear call; they are omitted. No stated cut-off is given here; in the data, active means normalized growth mostly below about 0.91 (no sharp cut-off); inconclusive means no clear call, values can overlap the other calls; inactive means mostly above about 0.92. This is one part of the list.

Assay: chemical genetic growth profiling, strain panel (AID 1159580);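 further: tested at 20 µM; growth read once vehicle control cultures reached saturation at 30 °C; 1 = growth at the plate median or of vehicle wells; lower values mean less growth of the strain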
Details: growth OD

Measured: normalized growth

CCn1cc(C(=O)O)c(=O)c2cc(F)c(N3CCNCC3)nc21
inactive: S. cerevisiae deletion strains, locus YJR066W, strain TOR1, hits give low values 0.976 | S. cerevisiae deletion strains, locus YJR075W, strain HOC1, hits give low values 1.01 | S. cerevisiae deletion strains, locus YKL009W, strain mrt4, hits give low values 1.01 | S. cerevisiae deletion strains, locus YKL068W, hits give low values 1.01 | S. cerevisiae deletion strains, locus YKL085W, strain MDH1 (second series), hits give low values 1.01 | S. cerevisiae deletion strains, locus YKL085W, strain MDH1, hits give low values 1.01 | S. cerevisiae deletion strains, locus YKL160W, strain elf1, hits give low values 1 | S. cerevisiae deletion strains, locus YKL190W, strain CNB1, hits give low values 1.02 | S. cerevisiae deletion strains, locus YKR001C, strain vps1, hits give low values 1.02 | S. cerevisiae deletion strains, locus YKR026C, strain gcn3, hits give low values 0.989 | S. cerevisiae deletion strains, locus YKR091W, strain srl3, hits give low values 0.983 | S. cerevisiae deletion strains, locus YLL001W, strain dnm1, hits give low values 0.991 | S. cerevisiae deletion strains, locus YLL026W, hits give low values 0.992 | S. cerevisiae deletion strains, locus YLL041C, strain sdh2, hits give low values 0.964 | S. cerevisiae deletion strains, locus YLR027C, strain aat2, hits give low values 0.989 | S. cerevisiae deletion strains, locus YLR039C, strain RIC1, hits give low values 1.01 | S. cerevisiae deletion strains, locus YLR058C, strain SHM2, hits give low values 1.02 | S. cerevisiae deletion strains, locus YLR102C, strain apc9, hits give low values 1.01 | S. cerevisiae deletion strains, locus YLR113W, strain HOG1, hits give low values 1.08 | S. cerevisiae deletion strains, locus YLR221C, strain rsa3, hits give low values 0.984 | S. cerevisiae deletion strains, locus YLR258W, strain gsy2, hits give low values 0.987 | S. cerevisiae deletion strains, locus YLR262C, strain YPT6 (second series), hits give low values 0.945 | S. cerevisiae deletion strains, locus YLR262C, strain YPT6, hits give low values 1.03 | S. cerevisiae deletion strains, locus YLR268W, strain sec22, hits give low values 1.01 | S. cerevisiae deletion strains, locus YLR320W, strain mms22, hits give low values 0.999 | S. cerevisiae deletion strains, locus YLR330W, strain CHS5, hits give low values 1.01 | S. cerevisiae deletion strains, locus YLR342W, strain FKS1 (second series), hits give low values 1.03 | S. cerevisiae deletion strains, locus YLR342W, strain FKS1, hits give low values 0.981 | S. cerevisiae deletion strains, locus YLR357W, strain rsc2, hits give low values 0.897 | S. cerevisiae deletion strains, locus YLR370C, strain arc18, hits give low values 0.975 | S. cerevisiae deletion strains, locus YLR371W, strain rom2, hits give low values 1.02 | S. cerevisiae deletion strains, locus YLR384C, strain iki3, hits give low values 0.983 | S. cerevisiae deletion strains, locus YLR418C, strain cdc73, hits give low values 1.01 | S. cerevisiae deletion strains, locus YML016C, strain PPZ1, hits give low values 1.01 | S. cerevisiae deletion strains, locus YML032C, strain rad52, hits give low values 1.02 | S. cerevisiae deletion strains, locus YML120C, strain ndi1, hits give low values 0.983 | S. cerevisiae deletion strains, locus YML124C, strain tub3, hits give low values 1.01 | S. cerevisiae deletion strains, locus YMR058W, strain fet3, hits give low values 0.982 | S. cerevisiae deletion strains, locus YMR078C, strain ctf18, hits give low values 1 | S. cerevisiae deletion strains, locus YMR125W, strain sto1, hits give low values 0.973 | S. cerevisiae deletion strains, locus YMR129W, hits give low values 0.981 | S. cerevisiae deletion strains, locus YMR205C, strain PFK2, hits give low values 1.01 | S. cerevisiae deletion strains, locus YMR223W, strain ubp8, hits give low values 1.02 | S. cerevisiae deletion strains, locus YMR231W, strain pep5, hits give low values 0.991 | S. cerevisiae deletion strains, locus YMR307W, strain GAS1, hits give low values 1.02 | S. cerevisiae deletion strains, locus YNL067W, strain RPL9B, hits give low values 1 | S. cerevisiae deletion strains, locus YNL071W, strain lat1, hits give low values 0.968 | S. cerevisiae deletion strains, locus YNL153C, strain GIM3, hits give low values 0.99 | S. cerevisiae deletion strains, locus YNL183C, strain NPR1, hits give low values 0.982 | S. cerevisiae deletion strains, locus YNL209W, strain ssb2, hits give low values 0.971 | S. cerevisiae deletion strains, locus YNL233W, strain BNI4, hits give low values 0.978 | S. cerevisiae deletion strains, locus YNL248C, strain rpa49, hits give low values 0.989 | S. cerevisiae deletion strains, locus YNL250W, strain rad50, hits give low values 1.03 | S. cerevisiae deletion strains, locus YNL271C, strain bni1, hits give low values 1.02 | S. cerevisiae deletion strains, locus YNL298W, strain CLA4, hits give low values 1.01 | S. cerevisiae deletion strains, locus YNL307C, strain MCK1, hits give low values 1.02 | S. cerevisiae deletion strains, locus YNL322C, strain KRE1 (second series), hits give low values 0.976 | S. cerevisiae deletion strains, locus YNR049C, strain mso1, hits give low values 0.981 | S. cerevisiae deletion strains, locus YNR052C, strain pop2, hits give low values 1.02 | S. cerevisiae deletion strains, locus YOL006C, strain TOP1, hits give low values 1.02 | S. cerevisiae deletion strains, locus YOL012C, strain htz1 1.02 | S. cerevisiae deletion strains, locus YOL147C, strain pex11, hits give low values 1.02 | S. cerevisiae deletion strains, locus YOR001W, strain rrp6, hits give low values 0.987 | S. cerevisiae deletion strains, locus YOR061W, strain CKA2, hits give low values 1.02 | S. cerevisiae deletion strains, locus YOR069W, strain VPS5, hits give low values 1.01 | S. cerevisiae deletion strains, locus YOR070C, strain gyp1, hits give low values 0.993 | S. cerevisiae deletion strains, locus YOR080W, strain dia2, hits give low values 0.993 | S. cerevisiae deletion strains, locus YOR083W, strain WHI5, hits give low values 0.99 | S. cerevisiae deletion strains, locus YOR106W, strain vam3, hits give low values 0.988 | S. cerevisiae deletion strains, locus YOR136W, strain idh2, hits give low values 1.01 | S. cerevisiae deletion strains, locus YOR144C, strain elg1, hits give low values 1.01 | S. cerevisiae deletion strains, locus YOR184W, strain ser1, hits give low values 1.02 | S. cerevisiae deletion strains, locus YOR231W, strain MKK1, hits give low values 1.05 | S. cerevisiae deletion strains, locus YOR265W, strain rbl2, hits give low values 0.986 | S. cerevisiae deletion strains, locus YOR270C, strain vph1, hits give low values 0.991 | S. cerevisiae deletion strains, locus YOR290C, strain snf2, hits give low values 0.961 | S. cerevisiae deletion strains, locus YOR316C, strain cot1, hits give low values 1.02 | S. cerevisiae deletion strains, locus YPL051W, strain arl3, hits give low values 0.994 | S. cerevisiae deletion strains, locus YPL078C, strain atp4, hits give low values 0.984 | S. cerevisiae deletion strains, locus YPL106C, strain sse1, hits give low values 0.947 | S. cerevisiae deletion strains, locus YPL240C, strain hsp82, hits give low values 0.977 | S. cerevisiae deletion strains, locus YPL241C, strain CIN2, hits give low values 1.01 | S. cerevisiae deletion strains, locus YPL256C, strain CLN2, hits give low values 1.04 | S. cerevisiae deletion strains, locus YPR119W, strain clb2, hits give low values 1.01 | S. cerevisiae deletion strains, locus YPR141C, strain kar3, hits give low values 1.01 | S. cerevisiae deletion strains, locus YPR163C, strain tif3, hits give low values 1.03 | S. cerevisiae deletion strains, locus YPR167C, strain met16, hits give low values 1.01 | S. cerevisiae deletion strains, strain wtn01, hits give low values 1.01 | S. cerevisiae strains, strain wild type, hits give low values 1.02
